From PubChem BioAssay AID1159580 (chemical genetic matrix, 2015) come the findings set out here.

SMILES strings stand for the structures. Among all 5,500 compounds or so, about 2,000 (36%) were called active. Inconclusive results (about 18%) are left out. This is one part of the list. Values without a mark were called inactive. Cut-off read from the data, not from the text of the source: active = normalized growth mostly below about 0.91 (no sharp cut-off); inconclusive = no clear call, values can overlap the other calls; inactive = mostly above about 0.92.

This test in a line: chemical genetic growth profiling, strain panel (AID 1159580).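 Note: tested at 20 µM; growth read once vehicle control cultures reached saturation at 30 °C; 1 = growth at the plate median or of vehicle wells; lower values mean less growth of the strain.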 The following applies: S. cerevisiae deletion strains, growth OD.

In the case of `C(=C\c1ccccc1)/CN1CCN(C(c2ccccc2)c2ccccc2)CC1`, the normalized growth was 0.995 (locus YAL040C, strain CLN3, active compounds read low); 0.992 (locus YCL061C, strain MRC1 (second series), active compounds read low); 1.09 [resistant] (active) (locus YER002W, strain NOP16, active compounds read low); 0.998 (locus YMR307W, strain GAS1, active compounds read low); 0.851 (locus YNL153C, strain GIM3, active compounds read low); 1.11 (locus YNL197C, strain WHI3, active compounds read low). In addition, the normalized growth by setting is: (locus YNL224C, strain SQS1, active compounds read low) 1.02; (locus YOR083W, strain WHI5 (second series), active compounds read low) 0.99; (locus YPL055C, strain LGE1, active compounds read low) 1.
